Assay outcomes from PubChem BioAssay.
Shiga inhibitor – inhibitors of Shiga toxin in Vero cells | actives 9.2% (n = 290,000) | inhibition, % at 38.7 µM | AID 2315 | Vero cells, Shiga toxin protein synthesis inhibition reporter; in the data active = inhibition mostly above about 28%, no sharp cut-off; inactive = mostly below about 43%; note: 0% is about no effect
HCV inh – blocks hepatitis C virus | AID 651820 | Huh7.5.1 HCVcc-Cre infection, luciferase reporter, 44 h | actives 3.4% (n = 340,000) | Potency, µM (highest dose often 41.8 µM), for inactives: top-dose activity change, negative = inhibition, most hits filed as inhibitors; active = well fitted inhibition curve with a large enough effect; inconclusive = small, poorly fitted or top-dose-only effect, or another doubt; inactive = no such curve, though single readings can be large or run the other way; note: potency is the fitted concentration of half-maximal effect; % is set by controls: 0 for no effect and ±100 for the full control effect
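Seed cells (1,000/well) for 4 h; treat with compound and infect with HCVcc-Cre, moi about 0.5. Incubate 44 h, then detect luciferase activity.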
Marburg entry inh – Marburg virus entry inhibition. Potency, µM (doses to about 37.8 µM), inactives show at the highest dose activity change, negative = inhibition, actives largely listed as inhibitors. actives 1.8% (n = 300,000). AID 540276. Marburg virus pseudotyped entry inhibition, cell reporter; calls by dose curve; tested in HEK293 cells; note: potency is the fitted concentration of half-maximal effect; % is set by controls: 0 for no effect and ±100 for the full control effect
FMDV antiviral – blocks foot and mouth disease virus. FMDV antiviral cell-based qHTS. Potency, µM (highest dose often 57.9 µM), without a hit: at the highest dose activity change, negative = inhibition, actives largely listed as inhibitors. actives 1.2% (n = 410,000); calls by dose curve; tested in HEK293T cells; note: read-out not given here; potency is the fitted concentration of half-maximal effect; % is set by controls: 0 for no effect and ±100 for the full control effect; nearly all actives have a fitted effect of over 45% in size
Cycloheximide cs – counter-screen hit for Shiga toxin inhibitors, cycloheximide; cell reporter, cycloheximide protein synthesis inhibition counterscreen; max response, %; actives 12% (n = 300,000); AID 2314; in the data active = max response mostly above about 13%, no sharp cut-off; inactive = mostly below about 14%; note: read at 38.3 µM for the half of the compounds with a filed dose; 0% is about no effect
LASV entry inh – inhibitors of Lassa virus binding or cell entry; actives 1.2% (n = 300,000); Potency, µM (highest dose often 37.9 µM), for inactives: at the highest dose activity change, negative = inhibition, actives largely listed as inhibitors; Lassa virus pseudotype entry inhibition, cell reporter; calls by dose curve; tested in HEK293 cells; note: potency is the fitted concentration of half-maximal effect; % is set by controls: 0 for no effect and ±100 for the full control effect; nearly all actives have a fitted effect of over 50% in size
An asterisk follows results filed as active; ? = inconclusive; . = no result given; + = active, no number; [ ] = another dose, or the depositor's remark. Sampled rows, rich in hits. Any-hit rate of the full collection: about 13%.

SMILES | Shiga inhibitor | HCV inh | Marburg entry inh | FMDV antiviral | Cycloheximide cs | LASV entry inh
COc1ccc(-c2nn(-c3ccccc3)cc2CNC[C@H]2O[C@@H](n3ccc(=O)[nH]c3=O)[C@H](O)[C@@H]2O)cc1 | . | . | . | -10% | . | .
CC(=O)Nc1ccc2c3c(cccc13)C(=O)N(c1ccccc1)C2=O | 1 | -6% | 10%[46.1 µM] | 19% | -4 | -16%[46.1 µM]
CSc1nsc(SCC(=O)Nc2ccc(NC(C)=O)cc2)n1 | 38 | -5% | 4%[46.1 µM] | 1% | -4 | 21%
COc1ccc(/C=C/C(=O)OCC(=O)c2ccc3c(c2)NC(=O)CO3)c(OC)c1 | -10 | 11µM* | . | -22% | -2 | .
Nc1nc(N)nc(-c2ccccc2O)n1 | 47* | 19% | ? | 61% | 31 | 10%
CC(C)(C)C(=O)Cn1ncc(N2CCCC2)c(Br)c1=O | 138* | -4% | ? | 25% | 36* | 0%
O=C(Nc1ccc2nccnc2c1)Nc1ccccc1Cl | 62* | -23% | ? | 13% | 32* | -1%[46.1 µM]
Cc1cc(C(=O)Cn2nnc3ccccc3c2=O)c(C)n1Cc1cccs1 | 52 | -23% | ? | -13% | 37* | ?
COc1ccc(Cl)cc1C1=NOC2(CCC2)C(=O)N1Cc1cccc(C#N)c1 | . | . | . | 14% | . | .
CCOC(=O)C1CCCN(/C=C2\SC(=S)N(CC)C2=O)C1 (stereo unspecified) | 16 | -17% | 3% | -11% | 7.9* | .
CCCCN1CCNC[C@@H]1c1ccccc1 | . | 6% | . | -10% | . | .
CC(C)(C)OC(=O)N1CCNc2ccccc2C1 | + | -1% | 2%[46.1 µM] | 14% | 12* | ?
COc1cc(Cl)ccc1OC1(C)CCN(Cc2cccn2-c2nccs2)C1 (stereo unspecified) | . | . | . | -25% | . | .
CCOP(=O)(OCC)c1ccccc1OCP(C)(=O)COc1ccccc1P(=O)(OCC)OCC | -5 | 0% | 11%[46.1 µM] | 3% | -7 | 21%[46.1 µM]
Cc1csc2nc(COC(=O)CNC(=O)c3ccc(Cl)cc3)cc(=O)n12 | . | -5% | . | -6% | . | .
CN(C)C(Cc1ccc(Cl)cc1)C(=O)c1ccccc1 (stereo unspecified) | 50* | 4% | ? | 25% | 24* | 7%
CCOC(=O)Nc1nnc(-c2ccc(OC)cc2)s1 | 38 | 1% | ? | . | 24* | -2%
CC(=O)Nc1cccc(Oc2ncnc3scc(-c4ccc(C(C)C)cc4)c23)c1 | 13 | ? | 2.8µM* | -18% | -2 | 2.5µM*
CCN(CCCNc1ncnc2nc[nH]c12)c1cccc(C)c1 | -5 | ? | . | ? | -4 | .
CCOC(=O)c1c(-c2ccc(C)cc2)csc1NC(=O)C1CCCO1 (stereo unspecified) | 14 | 11µM* | ? | ? | 6 | ?
Cc1cccc(NC(=O)C2CC(=O)N(Cc3ccccc3)C2)n1 (stereo unspecified) | . | -16% | 1% | -25% | . | 19%[46.1 µM]
CCOc1ccccc1N(C)C(=O)c1cn(CC)c(=O)c2cc(OC)c(OC)cc12 | -3 | -2% | 7%[46.1 µM] | -6% | 1 | 29%[46.1 µM]
CC(C)C[C@@H]1COc2cccc(N3CCCCC3)c2S(=O)(=O)N1 | . | . | . | . | . | 15%[46.1 µM]
N#CCCCSc1nnc(Cc2ccc3c(c2)OCO3)o1 | 14 | 5% | ? | -9% | -4 | -3%
[O-]/[N+](=C\c1ccccc1)c1ccc(Br)cc1 | . | 7% | . | 48% | . | .
SMILES | Shiga inhibitor | HCV inh | Marburg entry inh | FMDV antiviral | Cycloheximide cs | LASV entry inh
CC(C)OCCOc1ccc2oc(-c3ccco3)cc(=O)c2c1 | 27 | -22% | 1% | 9% | 19* | 2%
CCN(CC)CCCNC(=O)c1oc2ccc(S(=O)(=O)N3CC(C)CC(C)C3)cc2c1C (stereo unspecified) | 15 | 22µM* | 10µM* | 15% | -7 | ?
Cc1cc(C)n2nc(C(=O)NNC(=O)c3ccc(Cl)cc3)nc2n1 | 34* | -3% | . | 28% | 31* | .
Cc1ccc(OC2CCN(C(=O)C3CCC(=O)N(C4CC4)C3)CC2)cc1 (stereo unspecified) | 11 | . | -10% | -26% | 7 | -25%
c1ccc(-c2cn3c(n2)-c2ccccc2C3)cc1 | 45* | 11% | ? | -70% | 26* | 4.5µM*
COCCOC(=O)c1[nH]c2c(c1C)C(=O)CC(c1ccc(F)cc1)C2 (stereo unspecified) | 25 | ? | . | -10% | -8 | .
CCOC(=O)c1sc(N)c(C(N)=O)c1C | -17 | 7% | 20%[46.1 µM] | 14% | 1 | 12%[46.1 µM]
CC(=O)c1cccc(Nc2nc(-c3sc(N)nc3C)cs2)c1 | 42 | ? | 11% | ? | 20* | ?
COC(=O)c1c(NC(=O)C2CC2)sc2c1CCCC2 | -11 | 10µM* | . | -9% | -2 | .
Cc1c(C(=O)NCC2CCCO2)sc2nc(-c3ccc(F)cc3)cn12 (stereo unspecified) | 32 | -23% | . | ? | 32* | .
Fc1ccccc1-c1nc(N2CCN(c3cccc(Cl)c3)CC2)c2ccccc2n1 | . | . | . | ? | . | -21%[46.1 µM]
COc1ccc(CCNC(=O)C(NS(=O)(=O)c2cccc3nsnc23)C(C)C)cc1OC (stereo unspecified) | -2 | -2% | . | 10µM* | 16 | .
Cc1ccc2c(c1)nnn2C1CCN(C(=O)C23CC4CC(CC(C4)C2)C3)CC1 | -1 | 5% | 3% | ? | -3 | -6%
CCOc1ccc(/C=N/NC(=O)c2ccc(O)cc2)cc1CN1CC2CC(C1)c1cccc(=O)n1C2 (stereo unspecified) | . | -15% | 2% | ? | . | .
CC(C)C[C@H](N)c1nnc(S(=O)(=O)Cc2cccc(F)c2)o1 | 29 | ? | ? | -13% | 32* | 3%
COc1ccc(OC)c(NC(=O)Cc2c(C)n(C(=O)c3ccc(Cl)cc3)c3ccc(OC)cc23)c1 | . | . | -22%[46.1 µM] | ? | . | ?
COC(=O)c1ccccc1CON1C(=O)C(C)(C)N(OCc2ccccc2C(=O)OC)C(=O)C1(C)C | -10 | 14µM* | -22% | -25% | -3 | -19%
CCOC(=O)/C(C#N)=C/c1ccc(-c2ccsc2C(=O)OC)o1 | 19 | ? | 4% | 70% | -3 | ?
Nc1[nH]ncc1N=Nc1ccc(Cl)cc1 | 98* | -1% | 4% | 37% | 55* | 21%
Cc1ccc(OCc2nnc(SC(C)C(=O)O)n2Cc2ccccc2)cc1 (stereo unspecified) | 20 | 9% | 5%[14.2 µM] | -9% | 0 | 3%
Clc1ccc2c(c1)C(c1cccs1)=NNC(c1cccnc1)=N2 | 12 | -5% | -25% | -18% | -4 | 6%
CCN(CC)c1ccc(/C=N/N2CCN(Cc3ccc(C)cc3)CC2)c(O)c1 | -20 | ? | -14% | 7% | -5 | -4%
Cn1ccc2c(-c3ccc(C(F)(F)F)cc3)cc3c(c21)C1CCC3O1 (stereo unspecified) | . | . | ? | -26% | . | .
O=C(Nc1cc(S(=O)(=O)N2CCOCC2)ccc1N1CCOCC1)c1ccc(S(=O)(=O)N2CCCCC2)cc1 | -17 | -22% | ? | -2% | -4 | -24%
COc1ccc(NS(=O)(=O)c2cc(OC)ccc2OC)cc1 | . | -18% | -22% | 70% | . | -1%
